Several values for one entry are separate records, joined by “and”; a condition that tells them apart may be missing. Equal entries are not always repeated. Activity calls are given as the source filed them. The calls were made as follows: active = hit-call score of the fitted dose curve at least 0.9, where 1 is the maximum; inconclusive = response in the unintended direction; inactive = score below 0.9.

This assay has as its system Thyroperoxidase (TPO), gene 54314. The assay can be described thus: CCTE_Simmons_AUR_rTPO: CCTE's Amplex UltraRed Assay for Thyroperoxidase (TPO) Inhibition, Simmons Lab (AID 2283662).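 As to AC50: potency for loss of signal meaning inhibition of peroxidase activity.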 Here is the method: CCTE_Simmons_AUR_rTPO is a biochemical, single-readout assay that uses microsomes from rat thyroid gland in a tissue-based cell-free assay. Measurements were taken 0.5 hour after chemical dosing in a 384-well plate.CCTE_Simmons_AUR_rTPO is the assay component measured from the CCTE_Simmons_AUR_rTPO assay. It is designed to make measurements of thyroperoxidase (TPO) activity as detected with fluorescence intensity signals using the Amplex UltraRed technology as a form of enzyme activity reporter.Data from the assay component CCTE_Simmons_AUR_rTPO was analyzed at the endpoint, CCTE_Simmons_AUR_rTPO, in the positive analysis fitting direction relative to DMSO as the negative control and baseline of activity. Using a type of enzyme reporter, the Amplex UltraRed assay, loss-of-signal activity can be used to understand decreased peroxidase activity in the presence of excess […]. To generalize the intended target to other relatable targets, this assay endpoint is annotated to the oxidoreductase intended target family, where the subfamily is peroxidase.
As described previously (Paul et al., 2014), the AUR substrate was repurposed to detect peroxidase (ie, TPO) activity in the presence of excess H2O2 for the AUR-TPO assay. The reaction profile for the 384-well format AUR-TPO assay is scaled to an 80 ul assay volume containing 25 uM AUR, 300 uM H2O2, and 5 ug microsomal protein in 200 mM phosphate buffer. The assay concentration of thyroid microsomal protein was approximately […]. First, rat microsomes containing TPO and diluent 200mM potassium phosphate buffer were added to opaque, black 384-well plates (Greiner, BioExpress; Kaysville, Utah) using an automated liquid handler (BioTek MicroFlo; Winooski, Vermont) with a plastic 5 ul tubing cassette. Similarly, AUR was added next by automated liquid handling. Test compounds were administered using a HDRT as described earlier to achieve a 0.5% final DMSO concentration. Finally, H2O2 (300 uM, final concentration) was then added by the BioTek MicroFlo to initiate the reaction. Microplates were incubated at 37C in the dark for 30min. Plates were then shaken on a fluorescence plate reader (FLUOStar Optima, BMG LabTech; GmbH, Germany), and endpoint fluorescence (top read) was measured using 10 flashes per well at 544/590nm excitation/emission. Three biological replicates of technical singles were run for every chemical concentration tested. A titrated range of MMI served as a positive control for TPO inhibition on each plate of the AUR-TPO screening campaign. Test chemicals were administered as a titrated series of 8 concentrations from 5 nM up to 87.5 uM [final] for 30 minutes prior to single endpoint detection. Dimethylsulfoxide [DMSO] was used as the vehicle control. Methimazole [MMI] was used as the positive control and was administered as a titrated series of 8 concentrations from 1 nM up to 271 uM [final].
With `O=C(CBr)c1ccc(O)cc1`, the AC50 was 6.82 µM (active) and 5.72 µM (active).
With `CC(C)(C)c1ccccc1O`, the result was inactive.
On to `O=C1c2ccccc2C(=O)C1C(=O)C(c1ccccc1)c1ccc(Cl)cc1` (stereo not drawn), for which the AC50 was 32.4 µM (active).
In the case of `CCCCCCCCCCCCc1cccc(S(=O)(=O)O)c1`, the AC50 is 39.4 µM (active).
With `COc1ccc(N)cc1`, the AC50 was 1.44 µM (active).
Consider `CN(C)C(=S)S`, for which the AC50 is 30.8 µM (active).
Still for that read-out and setting: for `CCOP(=S)(OCC)O/N=C(\C#N)c1ccccc1` the value was 20.7 µM (active); for `CCOP(=S)(OCC)SCS(=O)(=O)C(C)(C)C`, 43.8 µM (active); for `Nc1ncn[nH]1`, 2.24 µM (active).
`N#CS`: the AC50 was 10.6 µM (active) and 8.87 µM (active).
Still for that read-out and setting: the result for `N#CCC#N` reads 7.66 µM (active).
Still for that read-out and setting: for `CCCCCCCCCCCCOS(=O)(=O)O` the value was 28 µM (active) and 48.7 µM (active); for `COc1ccccc1N`, 0.39 µM (active).
Turning to `CCCSP(=S)(OCC)Oc1ccc(SC)cc1` (stereo not drawn), the outcome was inactive.
Turning to `Nc1ccc(N)cc1`, the AC50 is 5.63 µM (active).
Take `O=C(NC(=O)c1c(F)cccc1F)Nc1ccc(Cl)cc1`: the AC50 is 25.4 µM (active).
Regarding `O=c1[nH]c(=O)n(Cl)c(=O)n1Cl`, the compound was called inactive.
Consider `CN(N=O)C(N)=O`, for which the AC50 was 58.9 µM (active).
With `CCOc1ccc(N)cc1`, the half-maximal activity concentration (AC50) is 1.75 µM (active).
With `O=S1(=O)OC(c2cc(Br)c(O)c(Br)c2)(c2cc(Br)c(O)c(Br)c2)c2ccccc21`, the AC50 was 25.9 µM (active).
On the same count and under the same terms, the result for `O=C(CCl)Nc1ccccc1` reads 16 µM (active).
With `COC(=O)Nc1cccc(OC(=O)Nc2cccc(C)c2)c1`, the AC50 is 0.398 µM (active).
Regarding `O=C(O)C1(c2ccc3c(c2)OC[C@H](Cc2ccc(-c4ccccc4)cc2)[C@H]3O)CCCC1`, the AC50 is 33.4 µM (active).

The term AC50 denotes the concentration giving half of the maximal activity seen.

(Values after PubChem BioAssay (EPA / NIEHS).)
